Hit rate of the full screen: of about 360,000 compounds, about 1,100 (0.31%) were called active. Only a selection was taken, and actives are over-represented in it overall. A number with no mark means an inactive call. No stated cut-off is given here; in the data, active means activity change above about 30% (passing the limit was not always enough); inactive means the rest.

This test deals with Hepatocyte nuclear factor 4-alpha (Homo sapiens) (UniProt P41235). In words: HNF4-alpha DNA association modulation – biochemical, fluorescence polarization, FITC-DNA, primary screen (AID 1224865). The note with it: HNF4a-FITC DNA binding, 1 h, at 10 µM, active compounds read high.
Hepatocyte nuclear factor 4-alpha (Homo sapiens), sequence (P41235 whole entry, looked up): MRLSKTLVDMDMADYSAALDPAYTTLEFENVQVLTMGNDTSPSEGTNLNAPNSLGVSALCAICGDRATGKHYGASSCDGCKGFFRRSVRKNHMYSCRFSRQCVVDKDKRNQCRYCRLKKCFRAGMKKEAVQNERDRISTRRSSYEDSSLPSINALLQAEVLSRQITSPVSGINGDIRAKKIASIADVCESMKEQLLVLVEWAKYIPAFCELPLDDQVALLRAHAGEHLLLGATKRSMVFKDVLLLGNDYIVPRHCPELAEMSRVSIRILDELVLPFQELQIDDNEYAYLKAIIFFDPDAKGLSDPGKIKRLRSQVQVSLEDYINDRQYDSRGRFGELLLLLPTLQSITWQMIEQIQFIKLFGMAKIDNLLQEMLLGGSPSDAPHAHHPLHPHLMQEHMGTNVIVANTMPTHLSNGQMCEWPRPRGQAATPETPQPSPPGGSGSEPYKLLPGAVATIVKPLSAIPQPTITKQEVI
With `CCCn1nc(C(=O)N2CCCc3ccccc32)c2ccccc2c1=O`, the activity change is 0.42%. With `CN(C)C(=O)CCC(=O)N1CCCCC1C(=O)Nc1ccc(Oc2ccccc2F)cc1` (centres undefined), the activity change is 1.87%. For the molecule `Cc1sc2nc(-c3ccccc3F)oc(=O)c2c1C`, the activity change is 0.82%. For the molecule `COc1cc(/C=N\NC(=O)c2nonc2N)c(OC)cc1Br`, the activity change is -0.19%.

As to `Cc1noc(C)c1S(=O)(=O)Nc1ccc(C(=O)N2CCN(c3ccc(F)cc3)CC2)cc1`, the activity change is 1.2%.

Regarding `CCc1ccc(CN2C(=O)c3ccccc3C2C(=O)NCC2CCCO2)cc1` (centres undefined), the activity change was 0.41%. In the case of `Cc1cccc(COc2ccccc2/C=N/Nc2ccc([N+](=O)[O-])cc2)c1`, the activity change is 53.2% (active). Turning to `O=C(Nc1ccccc1)c1ccccc1Br`, the activity change is -2.18%. `O=C(NC(=S)Nc1ncccn1)c1ccccc1Br`: the activity change was 1.65%. `COC(=O)c1cccc(N(CC(=O)NCC2CCCO2)C(=O)CCC(=O)Nc2cc(C)on2)c1` (centres undefined): the activity change was 2.32%. Next, `O=C(Nc1cccc(-c2nc3ccccc3[nH]2)c1)c1ccc(C(=O)Nc2cccc(-c3nc4ccccc4[nH]3)c2)cc1`: 81.8% (active); `COC(=O)C1=C(C(=O)OC)C2(OC1c1ccc(Br)cc1)C(=O)c1ccccc1C2=O` (centres undefined): 0.81%; `CC1CCN(c2ccc3c(c2)S(=O)(=O)c2cc(C(=O)O)ccc2C3=O)CC1`: 14.3%.

Take `CC(C)(C)NC(=O)c1ccc(Cn2cc(C(F)(F)F)ccc2=O)cc1`: the activity change was -4.39%. As to `C=CC[C@H](CC(=O)N(CCO)Cc1ccccc1)C(=O)N[C@@H](COC(=O)[C@@H](CC=C)Cc1ccc(F)cc1)Cc1ccccc1`, the activity change was 2.32%.

As to `FC(F)Oc1ccc(NC(=S)NCc2ccco2)cc1Cl`, the activity change is 8.22%. `O=C(NN1C(=O)C2C3C=CC(C3)C2C1=O)c1ccco1` (centres undefined): the activity change was 1.06%. The figure for `Cc1nc(N)sc1N=Nc1c(C)n(C)n(-c2ccccc2)c1=O` is 6.08%; for `CCn1c(/C=C/c2ccc([N+](=O)[O-])o2)nc2ccccc2c1=O` it is 92.1% (active); for `O=C(CCN1C(=O)c2ccccc2C1=O)NNC(=O)c1ccc(Cl)cc1Cl` it is -1.42%. In the case of `COc1ccc2oc(N)nc2c1`, the activity change is 0.82%.

As for `CCOC(=O)C1CCN(C(=O)C2CCN(S(=O)(=O)CC)CC2)CC1`, the activity change was -4.66%. Consider `Cc1c(C(=O)NCCN2C(=O)S/C(=C\c3cccs3)C2=O)cccc1[N+](=O)[O-]`, for which the activity change is -0.17%. As to `Cc1cccn2c(=O)c(C=O)c(Nc3ccc(S(N)(=O)=O)cc3)nc12`, the activity change was -2.3%. Next, `CCc1ccc2oc(=O)cc(CN3CCCCC3C)c2c1` (centres undefined): 39.9% (active); `CC(=O)c1c(C)[nH]c(C(=O)OCC(=O)NCCC(C)C)c1C`: -3.31%. Turning to `CCc1nnc(NC(=O)CSc2nc(SC)ns2)s1`, the activity change is 0.21%. As to `CN(CC(=O)Nc1cccc(F)c1)C(=O)CC1CCCC1`, the activity change is -0.01%.

`CC(C)CC(=O)Nc1ccc(Cc2ccncc2)cc1`: the activity change was 1.88%. For the molecule `O=C1/C(=C/c2coc3ccc(O)cc3c2=O)SC(=S)N1c1ccccc1`, the activity change was 55.6% (active). Consider `CCOc1[nH]n(-c2ccc(Cl)cc2)c(=O)c1C=Nc1ccc(O)cc1`, for which the activity change is -5.55%. Next, `O=S(=O)(Cc1ccccc1)c1nc2ccccc2n1Cc1ccccn1`: -0.31%; `O=C(CCCn1c(=O)c2sccc2n(CC(=O)NCC2CCCO2)c1=O)NCc1ccco1` (centres undefined): -1.63%. As to `CCOC(=O)C1CCCN(C(=O)CSc2nnc3nc(C)cc(C)n23)C1` (centres undefined), the activity change was -2.41%. Consider `COc1cccc(/C=N/NC(=O)c2[nH]nc3c2CCc2ccccc2-3)c1O`, for which the activity change is 49.2% (active). Consider `CCc1ccc2nc3sc(C(=O)Nc4nnc(CC)s4)c(N)c3cc2c1`, for which the activity change is 45.1% (active).

For the molecule `Cc1ccc2nc(-c3cccnc3)c(NC3CCCC3)n2c1`, the activity change is 6.3%. As to `CCN1/C(=C\c2ccc3ccccc3[n+]2CC)Sc2cc(C)ccc21`, the activity change is 81.5% (active).

`C/C(=N/Nc1nc(-c2ccccc2)c(CC(=O)O)s1)c1ccccc1`: the activity change is 48.6% (active). In the case of `Cc1cccc(C)c1NC(=O)C(c1cccc2ccccc12)n1c(=O)c(-c2ccco2)nc2ccccc21` (centres undefined), the activity change is 32.4%. Consider `Cc1cccc2cc3c(N)c(C(=O)N4CCCc5ccccc54)sc3nc12`, for which the activity change was 47.6% (active).

Consider `CCOc1ccc(-c2nc(C)sc2CC(=O)O)cc1`, for which the activity change is 1.37%.

As for `CCC(c1nc2ccccc2[nH]1)n1c(=O)c(-c2cccs2)nc2ccccc21` (centres undefined), the activity change is 4.95%. Take `COc1cccc(-c2nc3nc(C)cc(C)n3c2NC2CCCCC2)c1`: the activity change was 3.94%. Take `COc1cc(NS(=O)(=O)c2ccc(NC(=O)c3ccc(S(=O)(=O)N4CCCCC4)cc3)cc2)ncn1`: the activity change is -0.94%. On to `COC(=O)c1ccc(C(=O)OC)c(NC(=S)N2CCN(c3ccc(F)cc3)CC2)c1`, for which the activity change was -1.17%. Turning to `Cc1cccc(C)c1NC(=O)C(c1ccc(C(F)(F)F)cc1)n1c(=O)c(-c2ccco2)nc2ccccc21` (centres undefined), the activity change is 26.7%. In the case of `CCOc1ccc(Oc2nc(C)cc(OC)n2)nn1`, the activity change was 0.35%.

For the molecule `CCn1c(SCC(=O)Nc2ccc3c(c2)OCCO3)nc2c(c1=O)SC(C)C2` (centres undefined), the activity change is 1.48%. For the molecule `CCCCOC(=O)Nc1nnc(CC(=O)NCc2ccccc2)s1`, the activity change is -1.39%.

On to `Cc1nc(SCC(=O)N2CC(=O)Nc3ccccc32)c2c(C)c(C)sc2n1`, for which the activity change was -0.27%. The figure for `COc1cc(O)c2c(=O)c3c(O)c(O)ccc3oc2c1OC` is 3.57%.

Turning to `CN(C)c1ccc(-n2cccc2/C=N/n2cnnc2)cc1`, the activity change is -0.7%. As for `Cc1cccc(NC(=O)c2ccc(S(=O)(=O)N(C)CC3CCCO3)cc2)c1C` (centres undefined), the activity change is -0.21%.

The values are drawn from PubChem BioAssay AID1224865 (Sanford-Burnham Center for Chemical Genomics, 2016).
